In PubChem BioAssay:
“And” between values parts separate entries of the source, which are not always exact repeats. Identical values can stand only once. The source made the active and inactive calls. Unless noted, no rule for the calls is given here.

Assays:
[1] = resazurin metabolic signal in HepG2 cells – cell-based, resazurin fluorescence, 24 h, PK04 Diversity Set, profiling panel (AID 1172); settings: HepG2 viability, higher = more signal; also: test concentration not given here
[2] = budding yeast growth changes without added modifier – OD600, strain BY4716, 24 h, basal condition, primary screen (AID 1173); settings: S. cerevisiae BY4716 growth, OD600, 24 h; higher = more signal, called active from +8 up or from −8 down
[3] = viability profiling in MM1S myeloma cells – cell-based, resazurin fluorescence, basal, 24 h, PK04 Diversity Set, profiling panel (AID 1174); settings: higher = more signal, called active from +8 up or from −8 down;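 also: MM1S multiple myeloma cell line; test concentration not given here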
[4] = target: Dihydroorotate dehydrogenase (quinone), mitochondrial (Plasmodium falciparum (isolate 3D7)) (UniProt Q08210); assay: inhibition of P. falciparum DHODH – biochemical, C-terminal His tag, absorbance 600 nm, primary screen (AID 1175); settings: PfDHODH enzyme, DCIP absorbance 600 nm; higher = more signal, called active from +8 up or from −8 down;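 also: recombinant parasite enzyme with a five histidine tag at its C terminus; test concentration not given here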
[5] = inhibition of PAO1 biofilm formation – strain PAO1, LB-PBS medium, absorbance 600 nm, primary screen (AID 1176); also: test concentration not given here; settings: P. aeruginosa PAO1 growth/biofilm, A600, 12 h; higher = more signal
[6] = growth modulation of vineyard yeast isolate – strain RM11-1a, OD600, basal, 24 h, primary screen (AID 1177);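 also: cultures grown under basal conditions with no added stressor; test concentration not given here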; settings: S. cerevisiae RM11-1a growth, OD600, 24 h; higher = more signal, called active from +8 up or from −8 down
[7] = growth of efflux-deficient E. coli DRC39 – strain DRC39, OD650, 24 h, E. coli filamentation inducers, primary screen (AID 1178);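 also: growth measured as culture turbidity by optical density at 650 nm; test concentration not given here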; settings: E. coli DRC39 acrAB, higher = more signal, called active from +8 up or from −8 down
[8] = growth of efflux-deficient E. coli DRC39 – strain DRC39, OD650, 48 h, E. coli filamentation inducers, primary screen (AID 1179);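 also: screen aims at cell division blockers that make cells filament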; settings: E. coli DRC39 delta-acrAB growth, higher = more signal, called active from +8 up or from −8 down
[9] = viability profiling in RPMI8226 myeloma cells – cell-based, resazurin fluorescence, basal, 24 h, PK04 Diversity Set, profiling panel (AID 1180); settings: higher = more signal;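 also: RPMI8826 multiple myeloma cell line at 5000 cells per well; test concentration not given here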
[10] = target: E3 ubiquitin-protein ligase XIAP (Homo sapiens) (UniProt P98170); assay: small molecules binding XIAP protein – biophysical, small-molecule microarray, fluorescence 635 nm, primary screen (AID 1181); settings: higher = more signal;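 also: score merges 667 nm emission and signal to noise over triplicate slides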
E3 ubiquitin-protein ligase XIAP (Homo sapiens), sequence (P98170 whole entry, looked up): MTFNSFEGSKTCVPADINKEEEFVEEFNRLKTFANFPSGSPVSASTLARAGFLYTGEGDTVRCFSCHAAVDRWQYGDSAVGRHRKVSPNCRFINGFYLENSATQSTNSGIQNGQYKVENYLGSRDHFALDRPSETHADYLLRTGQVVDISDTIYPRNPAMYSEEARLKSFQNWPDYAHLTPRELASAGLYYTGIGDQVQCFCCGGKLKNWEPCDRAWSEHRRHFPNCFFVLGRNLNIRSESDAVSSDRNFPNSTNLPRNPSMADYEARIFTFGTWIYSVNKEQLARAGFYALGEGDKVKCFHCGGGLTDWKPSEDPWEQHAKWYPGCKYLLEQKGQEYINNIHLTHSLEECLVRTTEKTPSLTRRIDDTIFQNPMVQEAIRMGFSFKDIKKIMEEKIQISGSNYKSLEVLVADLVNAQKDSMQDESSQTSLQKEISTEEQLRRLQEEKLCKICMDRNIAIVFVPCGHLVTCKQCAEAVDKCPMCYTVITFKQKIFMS

Dihydroorotate dehydrogenase (quinone), mitochondrial (Plasmodium falciparum (isolate 3D7)), sequence (Q08210 whole entry, looked up): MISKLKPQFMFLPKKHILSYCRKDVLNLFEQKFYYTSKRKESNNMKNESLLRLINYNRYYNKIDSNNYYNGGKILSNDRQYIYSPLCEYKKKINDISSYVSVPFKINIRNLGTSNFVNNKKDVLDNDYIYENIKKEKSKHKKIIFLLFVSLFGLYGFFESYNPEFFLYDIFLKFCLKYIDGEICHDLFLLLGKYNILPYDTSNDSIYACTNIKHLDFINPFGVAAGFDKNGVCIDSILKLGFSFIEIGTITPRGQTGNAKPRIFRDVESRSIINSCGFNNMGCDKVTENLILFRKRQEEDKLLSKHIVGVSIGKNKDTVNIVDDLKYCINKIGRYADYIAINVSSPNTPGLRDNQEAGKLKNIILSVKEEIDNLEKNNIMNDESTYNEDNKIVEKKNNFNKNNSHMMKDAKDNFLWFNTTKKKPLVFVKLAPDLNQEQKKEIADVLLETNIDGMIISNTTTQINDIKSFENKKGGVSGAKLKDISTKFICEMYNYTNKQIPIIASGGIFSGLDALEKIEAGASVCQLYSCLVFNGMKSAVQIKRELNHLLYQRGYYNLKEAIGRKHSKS

Structure (SMILES)	z-score [1]	z-score [2]	z-score [3]	composite z-score [4]	z-score [5]	z-score [6]	z-score [7]	z-score [8]	z-score [9]	composite z-score [10]
C=CCN(CCCCC)C(=O)C1N(CCCCCCO)C(=O)C2C(C(=O)O)C3C=CC21O3 (stereo not given)	-0.382 and -0.569	-0.0594 (inactive) and -0.411 (inactive)	-0.847 (inactive) and -0.718 (inactive)	0.0615 (inactive) and -0.082 (inactive)	0.0809 (inactive) and -0.966 (inactive)	-0.42 (inactive) and -0.52 (inactive)	0.554 (inactive) and -0.272 (inactive)	0.44 (inactive) and -0.188 (inactive)	-0.772 and -0.735	-0.152 and 0.0785
COC(=O)C1=C(C)N(Cc2ccccc2)[C@]23O[C@](C(=O)OC)(C(=O)N2[C@@H]1c1ccccc1)[C@H]1CCCC(=O)[C@H]13	-0.483 and -0.852	-2.15 (inactive) and -0.0243 (inactive)	0.167 (inactive) and 0.867 (inactive)	0.149 (inactive) and -3.24 (inactive)	0.39 (inactive) and -0.692 (inactive)	-0.186 (inactive) and -0.402 (inactive)	-0.321 (inactive) and -1.18 (inactive)	-0.204 (inactive) and -1.38 (inactive)	-0.327 and -0.466	0.0548 and -0.16
CC(C)CCN1CCc2nc(-c3ccccc3)c3c(c2C1)CO[C@@H](C)C3	-0.123	-1.08 (inactive)	-0.0881 (inactive)	-0.363 (inactive)	-0.188 (inactive)	0.396 (inactive)	0.66 (inactive)	0.0602 (inactive)	0.129	0.201
CC[C@@H]1C(Sc2ccccc2)C(C(=O)O)[C@H](c2ccc(C)cc2)N1S(=O)(=O)c1ccc(C)cc1 (stereo not given in full)	-0.706 and -0.917	-0.28 (inactive) and -1.3 (inactive)	-0.567 (inactive) and 0.0522 (inactive)	0.0392 (inactive) and -0.581 (inactive)	0.133 (inactive) and 0.257 (inactive)	-0.112 (inactive) and -1.09 (inactive)	-0.604 (inactive) and -0.627 (inactive)	-0.106 (inactive) and 0.575 (inactive)	-1.17 and -0.637	0.287 and 0.382
C=CC[C@@H](O)c1ccc(O)c2ccccc12	0.202 and -0.349	-17.2 (active) and -17.3 (active)	-2.06 (inactive) and -2.1 (inactive)	-2.37 (inactive) and -3.1 (inactive)	1 (inactive) and 1.33 (inactive)	-0.508 (inactive) and 0.0761 (inactive)	1.2 (inactive) and -0.0099 (inactive)	0.635 (inactive) and -0.379 (inactive)	-0.947 and -1.55	0.205 and 0.0537
CC(C)OC(=O)C=C1C[C@@H](c2ccccc2)O[C@@H](c2ccccc2)O1	0.0904 and -0.562	-1.21 (inactive) and -0.385 (inactive)	0.468 (inactive) and -3.15 (inactive)	-0.125 (inactive) and -1.68 (inactive)	0.533 (inactive) and 0.394 (inactive)	0.306 (inactive) and 0.904 (inactive)	-0.65 (inactive) and -0.601 (inactive)	0.945 (inactive) and 0.907 (inactive)	1.54 and -2.33	-0.13 and 0.013
CCOC(=O)[C@H](Cc1ccccc1)NC(=O)CCC1CC(OC(=O)NCc2cccc3ccccc23)CC2(CCCC(COC(=O)NCCCN3CCCC3=O)O2)O1 (stereo not given in full)	0.968	-1.78 (inactive)	1.07 (inactive)	-1.19 (inactive)	0.639 (inactive)	-0.697 (inactive)	-0.35 (inactive)	-0.209 (inactive)	1.75	-0.336
O=c1n(-c2ccccc2)c(=O)n2n1CC[C@@H]1C(=NOC[C@@H](O)COCc3ccco3)[C@H]3O[C@H]3[C@@H](O)[C@@H]12	-0.618 and -0.581	-0.428 (inactive) and 0.804 (inactive)	0.467 (inactive) and -0.453 (inactive)	-2.79 (inactive) and 0.389 (inactive)	0.413 (inactive) and -0.455 (inactive)	-0.37 (inactive) and 0.962 (inactive)	-0.417 (inactive) and 0.0343 (inactive)	-0.802 (inactive) and -0.756 (inactive)	0.0942 and -0.433	-0.0085 and -0.434
C=CCN(CCCC)C(=O)C(c1cccs1)N(C(=O)/C=C\C(=O)O)c1ccc(CCO)cc1 (stereo not given)	-0.289 and -0.837	-0.561 (inactive) and -0.0853 (inactive)	-0.508 (inactive) and -2.49 (inactive)	-0.133 (inactive) and 0.117 (inactive)	-0.208 (inactive) and -0.469 (inactive)	0.24 (inactive) and 0.473 (inactive)	0.596 (inactive) and 0.709 (inactive)	0.597 (inactive) and 0.915 (inactive)	-0.213 and -0.931	-0.102 and 0.0641
CC(=O)OC[C@H]1O[C@H](C#CC(C)(C)C)C=C[C@@H]1OC(C)=O	-0.374	-0.854 (inactive)	-0.756 (inactive)	-0.187 (inactive)	-0.151 (inactive)	-0.066 (inactive)	0.545 (inactive)	0.221 (inactive)	-0.26	0.0237
C=CCN(CCCCC)C(=O)C(c1cccs1)N(C(=O)/C=C\C(=O)O)c1c(Cl)cccc1CO (stereo not given)	-0.939 and -0.559	-0.69 (inactive) and -0.768 (inactive)	-0.18 (inactive) and -0.317 (inactive)	0.401 (inactive) and 0.461 (inactive)	-0.0837 (inactive) and -0.677 (inactive)	-0.0138 (inactive) and -0.374 (inactive)	0.246 (inactive) and 0.0068 (inactive)	0.425 (inactive) and 0.212 (inactive)	-0.394 and -0.42	-0.158 and -0.378
CCOC(=O)[C@H](CC(C)C)NC(=O)CCC1CC(OC(=O)NCc2cccc3ccccc23)CC2(CCCC(COC(=O)NCc3ccccc3)O2)O1 (stereo not given in full)	0.928	-1.76 (inactive)	1.06 (inactive)	-0.621 (inactive)	-0.0326 (inactive)	-0.527 (inactive)	-0.482 (inactive)	-0.102 (inactive)	0.588	-0.125
C[C@@H]1CN2[C@@H](CC[C@@H](C)[C@@H]2c2ccc(Br)cc2)C(=O)O1	0.0519 and -0.598	0.214 (inactive) and -2.02 (inactive)	0.475 (inactive) and -0.181 (inactive)	0.694 (inactive) and -1.1 (inactive)	-0.188 (inactive) and 0.417 (inactive)	0.999 (inactive) and -1.13 (inactive)	0.322 (inactive) and 0.819 (inactive)	-1.32 (inactive) and -0.313 (inactive)	0.967 and -0.0883	0.118 and 0.166
O=C(NN=C1C[C@@H](O)[C@@H](O)[C@@H]2[C@@H]3C(=O)N(Cc4ccc5c(c4)OCO5)C(=O)[C@@H]3CC[C@H]12)OCc1ccccc1	-0.0124	0.0375 (inactive)	-0.203 (inactive)	-1.62 (inactive)	-0.437 (inactive)	0.273 (inactive)	0.883 (inactive)	1.4 (inactive)	-0.2	0.106
C[C@@H]1CC[C@H]2C(=O)NC[C@@H](O)CN2[C@H]1c1ccc(Br)cc1	-0.278 and -0.27	-0.228 (inactive) and -0.64 (inactive)	-0.503 (inactive) and 0.138 (inactive)	-0.679 (inactive) and 0.382 (inactive)	0.684 (inactive) and -0.27 (inactive)	-0.154 (inactive) and 0.502 (inactive)	0.514 (inactive) and 0.669 (inactive)	-0.882 (inactive) and 0.26 (inactive)	-0.149 and 0.435	-0.0238 and -0.102
COC(=O)C1=C(C)N(Cc2ccccc2)C2=C3C(=O)N(C)C(=O)[C@@H]3[C@@](O)(C(=O)OC)C(=O)N2[C@@H]1c1ccccc1	0.498 and -1.16	-0.816 (inactive) and -1.23 (inactive)	0.92 (inactive) and -0.281 (inactive)	-0.105 (inactive) and -0.613 (inactive)	-0.27 (inactive) and 0.0039 (inactive)	-0.544 (inactive) and -2.42 (inactive)	0.448 (inactive) and -0.0247 (inactive)	0.275 (inactive) and 0.0957 (inactive)	0.922 and -0.377	-0.0622 and -0.0848
C[C@@H](c1ccccc1)N1C(=O)[C@H]2[C@H]3[C@H](O)[C@H](O)CC(=O)[C@@H]3CC[C@H]2C1=O	-0.7	-1.05 (inactive)	0.295 (inactive)	-1.59 (inactive)	0.377 (inactive)	-2.9 (inactive)	-0.579 (inactive)	-0.954 (inactive)	-0.62	-0.163
